Source: PubChem BioAssay AID434970 (Sanford-Burnham Center for Chemical Genomics, 2010)
Screen size: about 11,000 compounds; about 310 (2.8%) were called active. Rule as the data show it: active = activity change below about -85%; inactive = the rest. The sample as a whole holds a higher share of actives than the screen did.

System: intestinal alkaline phosphatase [Mus musculus]
Assay: activators of mouse IAP, confirmation, biochemical, luminescence, single concentration (AID 434970)
Conditions: purified mouse IAP, CDP-Star luminescence, 30 min, at 10 µM; activation factor: measured here: IAP activation factor, stronger effect = higher value; activity change, negative = activation: stronger effect = lower value

| Compound | activation factor | activity change, negative = activation |
| --- | --- | --- |
| FC(F)Oc1ccc(NC(=S)NCc2ccccc2)cc1Cl | 1.34 | -34.3% (inactive) |
| C#CCOCCOCCOCCNc1nc(N2CCN(C(=O)CCCCCCCCCCNC(=O)[C@H]([C@@H](C)CC)n3cc(CCCCCN)nn3)CC2)nc(N2CCN(C(=O)CCCCCCCCCCNC(=O)[C@H](CO)n3cc(CCCCCN)nn3)CC2)n1 | 2.51 | -151% (active) |
| O=C(CSc1ncn[nH]1)CSc1ncn[nH]1 | 0.517 | 48.3% (inactive) |
| OC[C@@H]1[C@@H](c2ccc(Cl)cc2)C(c2ccccc2)=NN1c1ccccc1 | 1.77 | -76.8% (inactive) |
| COc1cccc(OC)c1C(=O)Nc1cccc(C(C)=O)c1 | 0.983 | 1.65% (inactive) |
| COc1ccc(C2CC(c3cccc(F)c3)=NN2c2ccc(S(N)(=O)=O)cc2)cc1 (centres undefined) | 1.67 | -67.2% (inactive) |
| COc1ccc(C2(CNC(=O)Cc3ccc(OC)c(OC)c3)CCOCC2)cc1 | 0.999 | 0.05% (inactive) |
| Cc1ccc(NC(=O)CSCC(=O)O)c(C)c1 | 1.07 | -7.15% (inactive) |
| COc1ccc(NC(=O)N2CCCC2C(=O)Nc2ccc(C)c(Cl)c2)cc1 (centres undefined) | 1.12 | -12.4% (inactive) |
| O=C(NCCSCc1ccco1)Nc1cc(Cl)cc(Cl)c1 | 1.27 | -27.2% (inactive) |
| CC[C@]12c3[nH]c4cc(-c5ccco5)ccc4c3CCN1C(=O)[C@@H](CC(=O)NCC13CC4CC(CC(C4)C1)C3)C[C@@H]2C(=O)N1CCN(C(=O)C2CC2)CC1 | 0.989 | 1.05% (inactive) |
| O=C(CC(Nc1ccc(F)cc1)C(=O)O)c1ccccc1 (centres undefined) | 0.959 | 4.1% (inactive) |
| CCCN1C(=O)c2ccc(C(=O)NC3CCCCC3)cc2C1=O | 1.07 | -6.9% (inactive) |
| COc1cccc(-c2cc(C(=O)Nc3cc(C)nn3-c3ccccc3)no2)c1 | 1.1 | -10.2% (inactive) |
| CC[C@H](C)[C@@H](C(=O)NCCCCCCCCCCC(=O)N1CCN(C(=O)OC(C)(C)C)CC1)n1cc(CCCCCNC(=O)OC(C)(C)C)nn1 | 1.52 | -51.8% (inactive) |
| O=C(Nc1cnn(Cc2ccc(Cl)c(Cl)c2)c1)C12CC3CC(CC(C3)C1)C2 | 1.17 | -16.9% (inactive) |
| S=C(Nc1ccc(Cl)cc1)NC1CC2CCC(C1)N2Cc1ccccc1 (centres undefined) | 1.64 | -64% (inactive) |
| O=C(CCCc1ccccc1)Nc1ccnn1C1CCN(Cc2ccc(Cl)cc2)CC1 | 2.18 | -118% (active) |
| FC(F)(F)c1ccc(NC(=S)NC2CCCCC2)cc1 | 1.25 | -24.9% (inactive) |
| Cc1ccc(N/C(N)=N/c2nc(C)cc(N3CCCCC3)n2)c(C)c1 | 4.22 | -322% (active) |
| COc1cccc(NC2=NC3(CCCCC3)N=C(N)N2)c1 | 1.5 | -50.5% (inactive) |
| O=C(CN1CCN(S(=O)(=O)c2ccc(Cl)cc2)CC1)NC(=O)NC1CCCCC1 | 0.929 | 7.05% (inactive) |
| O=C(NCc1csc2ccccc12)Nc1cc(Cl)cc(Cl)c1 | 2.45 | -145% (active) |
| Cc1cc(OCC(=O)Nc2cccc(S(=O)(=O)N3CCCCC3)c2)ccc1Cl | 1.81 | -81.3% (inactive) |

| Compound | activation factor | activity change, negative = activation |
| --- | --- | --- |
| COc1cc(C2Nc3cc(Cl)c(S(N)(=O)=O)cc3S(=O)(=O)N2)ccc1OCc1ccccc1 (centres undefined) | 0.84 | 16% (inactive) |
| O=C(Nc1ccc(Cl)cc1)Nc1ccc(Cl)c(Cl)c1 | 2.27 | -127% (active) |
| CC(=O)OC(C(=O)NC1CCCCC1)c1cccc(C)c1 (centres undefined) | 1.04 | -4.4% (inactive) |
| COc1ccc(OC)c(NS(=O)(=O)c2ccc(NC(C)=O)cc2)c1 | 0.988 | 1.15% (inactive) |
| CCCCNC(=S)Nc1ccc(Oc2ccccc2)cc1 | 1.71 | -70.5% (inactive) |
| COc1ccc(Nc2nc(-c3cccs3)cs2)cc1 | 0.881 | 11.9% (inactive) |
| CC(=O)NC1=NN(C(C)=O)C(c2cccs2)S1 (centres undefined) | 1.08 | -8% (inactive) |
| COc1ccccc1/C=C/CN1CCC(n2nccc2NC(=O)CCc2ccccc2)CC1 | 2.21 | -121% (active) |
| COc1ccc(Cc2nnc(NC(=O)C3CCCO3)s2)cc1OC (centres undefined) | 1.01 | -1.15% (inactive) |
| Cc1cc(NC(=O)CC23CC4CC(C2)CC(CC(=O)Nc2cc(C)on2)(C4)C3)no1 | 1.02 | -1.55% (inactive) |
| COc1ccc(CNC(=O)C[C@H]2C[C@H](C(=O)N3CCOCC3)[C@@]3(C)c4[nH]c5cc(CCC(=O)N(C)C)ccc5c4CCN3C2=O)cc1OC | 1.08 | -8.2% (inactive) |
| S=C(NCc1ccccc1)Nc1ccc(Oc2ccccc2)cc1 | 1.49 | -49% (inactive) |
| Cc1cccc(NC(=O)NC(C)CCc2ccccc2)c1 (centres undefined) | 2.83 | -183% (active) |
| CCCN1CCN(C(=O)c2cn(CC(C)C)c(=O)c3cc(OC)c(OC)cc23)CC1 | 1.04 | -4.4% (inactive) |
| OC[C@@H]1[C@@H](c2ccc(Cl)cc2)C(c2ccc(F)cc2)=NN1c1ccccc1 | 1.79 | -79% (inactive) |
| CCOCCCNC(=O)C(C)NS(=O)(=O)c1ccc(C)cc1 (centres undefined) | 0.903 | 9.65% (inactive) |
| O=C(c1ccc(Cn2c(=O)[nH]c3ccccc3c2=O)cc1)N1CCN(c2ccc(F)cc2)CC1 | 1 | 0.05% (inactive) |
| Cc1c(Cl)cccc1NC(=S)NCc1ccccc1 | 1.04 | -4% (inactive) |
| O=C(NCCc1ccncc1)Nc1ccc(Cl)cc1 | 1.09 | -8.6% (inactive) |
| COc1ccc(C2=NO[C@@H]3C(=O)N(c4cccc(C)c4C)C(=O)[C@H]23)cc1OC | 0.93 | 6.95% (inactive) |
| CCOc1ccc(-c2nnc(-c3cccnc3)o2)cc1OCC | 0.916 | 8.35% (inactive) |
| COc1cc(NC(=O)C(Cc2ccccc2)n2cccc2)cc(OC)c1 (centres undefined) | 1.12 | -12.3% (inactive) |
| O=C(CN(Cc1ccccc1F)C(=O)Cn1nnc(-c2cccs2)n1)NC1CCCCC1 | 1.22 | -22.1% (inactive) |
| COc1ccc(C(=O)NCC(C)C)c(OC)c1 | 0.893 | 10.7% (inactive) |

| Compound | activation factor | activity change, negative = activation |
| --- | --- | --- |
| CC(C)NC(=O)c1ccc(CNC(=O)OCC(F)(F)F)cc1 | 1.05 | -5.05% (inactive) |
| O=C(Nc1cccc(Cl)c1)Nc1nc(-c2ccc(Cl)cc2)cs1 | 2.1 | -110% (active) |
| Cc1ccc(C2=NN3C(C(=O)c4ccccc4)Oc4ccccc4C3C2)cc1 (centres undefined) | 0.916 | 8.35% (inactive) |
| CC(CNC(=S)Nc1cc(F)cc(F)c1)CSc1ccc(Cl)cc1 (centres undefined) | 1.3 | -29.9% (inactive) |
| CCc1ccc(C(C)NC(=S)NCc2ccc(F)cc2)cc1 (centres undefined) | 1.11 | -10.5% (inactive) |
| COc1cccc(OCC(=O)Nc2ccccc2NC(C)=O)c1 | 1.08 | -8.25% (inactive) |
| CCOC(=O)c1sc(N=NC2=C(O)CC(C)(C)CC2=O)c(C(=O)OCC)c1C | 3.1 | -210% (active) |
| COc1ccc2[nH]c(=O)c(CN(C(C)=O)c3cccc(C)c3)cc2c1 | 0.991 | 0.9% (inactive) |
| Clc1ccc2nc(C3CCN(Cc4nnnn4C4CCCCC4)CC3)[nH]c2c1 | 1.15 | -14.6% (inactive) |
| Cc1ccc(NC(=S)NCc2ccccc2)cc1S(=O)(=O)N1CCCCC1 | 2.87 | -187% (active) |
| Cc1cccc(C2=NN(c3ccccc3)[C@H](CO)[C@H]2c2ccccc2)c1 | 2.07 | -107% (active) |
| COc1cc(/C=N/NC(N)=O)cc(Br)c1OCc1ccccc1C | 0.961 | 3.9% (inactive) |
| O=C(CN1CCOCC1)Nc1cccc(C(=O)Nc2cccc(C(F)(F)F)c2)c1 | 1.03 | -2.95% (inactive) |
| C#CCOCCOCCOCCNc1nc(N2CCN(C(=O)CCCCCCCCCCNC(=O)Cn3cc(CCCCCN)nn3)CC2)nc(N2CCN(C(=O)CCCCCCCCCCNC(=O)[C@H]([C@@H](C)CC)n3cc(CCCCN=C(N)N)nn3)CC2)n1 | 10 | -904% (active) |
| CC[C@]12c3[nH]c4cc(-c5ccco5)ccc4c3CCN1C(=O)[C@@H](CC(=O)NCc1ccco1)C[C@@H]2C(=O)N1CCN(C(=O)C2CC2)CC1 | 1.23 | -22.7% (inactive) |
| CCc1ccc(NC(=O)C2CC(=O)N(C(C)C)C2)cc1 (centres undefined) | 0.925 | 7.45% (inactive) |
| COc1ccc(OC)c(S(=O)(=O)N2CCC(C(=O)NC(C)c3ccccc3)CC2)c1 (centres undefined) | 1.03 | -3.4% (inactive) |
| CC(O)[C@H](NC(=O)C1(c2ccccc2)CCN(C(=O)OC(C)(C)C)CC1)C(=O)O (some centres undefined) | 1.15 | -15.3% (inactive) |
| O=C(Nc1ccc(F)cc1)Nc1csc2ccccc12 | 1.94 | -93.7% (inactive) |
| Cc1cc(NC(=O)CSc2ccc(-c3ccccc3)nn2)no1 | 0.978 | 2.15% (inactive) |
| Cc1cc2cc(CNC(=S)NCc3ccccc3)ccc2n1C | 1.2 | -20% (inactive) |
| CCOc1ccc(N2CC(C(=O)NCCCN3CCOCC3)CC2=O)cc1 (centres undefined) | 0.917 | 8.3% (inactive) |
| COc1ccc(C2CC(c3ccc(C(F)(F)F)cc3)=NN2c2ccc(S(N)(=O)=O)cc2)cc1 (centres undefined) | 1.37 | -36.7% (inactive) |
| CCOc1ccccc1NC(=O)N1CCC(NC(=O)c2cccc(C)c2)CC1 | 0.98 | 2% (inactive) |
